ALDH1A1 block = qHTS Assay for Inhibitors of Aldehyde Dehydrogenase 1 (ALDH1A1) | Purified ALDH1A1, NADH fluorescence, propionaldehyde substrate | Aldehyde dehydrogenase 1A1 (Homo sapiens), P00352 | Potency, µM (titrated, usually from 75.3 µM), hits mostly inhibitors | hit rate 7.3% among 220,000 | AID 1030, 2008
HTT aggregate = qHTS Multiplex Assay to Identify Dual Action Probes in a Cell Model of Huntington: Aggregate Formation (GFP) | PC12 HttQ103-GFP aggregates, Acumen cytometry, 40 h | Potency, µM (series often up to 46.1 µM), most hits filed as inhibitors | hit rate 1.1% among 220,000 | AID 1688, 2009; active = well fitted curve in the direction sought with a large enough effect; inconclusive = small, poorly fitted or top-dose-only effect, or another doubt; inactive = no such curve, though single readings can be large; an effect the other way counts as inactive or inconclusive; note: nearly all actives have a fitted effect of over 60% in size
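PC12 cells stably carrying ecdysone-inducible HTT exon 1 Q103–GFP were induced with tebufenozide (100 nM final) and treated with library compounds in titration. GFP aggregates in lysates were counted by laser scanning cytometry.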
HPGD inh = qHTS Assay for Inhibitors of HPGD (15-Hydroxyprostaglandin Dehydrogenase) | 15-hydroxyprostaglandin dehydrogenase [NAD(+)] (Homo sapiens), P15428 | purified HPGD, NADH fluorescence kinetic, PGE2 substrate | Potency, µM, actives largely listed as inhibitors | hit rate 4.3% among 150,000 | AID 894, 2007
Target sequence (P15428 whole entry, looked up): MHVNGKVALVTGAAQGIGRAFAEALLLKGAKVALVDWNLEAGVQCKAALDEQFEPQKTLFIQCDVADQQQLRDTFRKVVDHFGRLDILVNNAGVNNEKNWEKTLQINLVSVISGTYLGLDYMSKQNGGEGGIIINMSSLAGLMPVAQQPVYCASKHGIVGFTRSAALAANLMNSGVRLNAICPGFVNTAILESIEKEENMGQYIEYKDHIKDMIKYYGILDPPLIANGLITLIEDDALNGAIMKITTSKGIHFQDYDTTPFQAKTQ
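NADH formation kinetics: reaction with 30 uM PGE2 and 1 mM NAD+ (final), 20 nM enzyme, Tris-HCl pH 8 with Tween 20, after 15 min compound preincubation at room temperature. Fluorescence change, last versus first of five reads.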
HTT ATP protect = qHTS Multiplex Assay to Identify Dual Action Probes in a Cell Model of Huntington: Cytoprotection (ATP); PC12 HTT-Q103 induced, cytoprotection, ATP luminescence, 40 h; Potency, µM (doses to about 56.4 µM), actives largely listed as activators; hit rate 0.14% among 230,000; active = well fitted curve in the direction sought with a large enough effect; inconclusive = small, poorly fitted or top-dose-only effect, or another doubt; inactive = no such curve, though single readings can be large; an effect the other way counts as inactive or inconclusive; note: nearly all actives have a fitted effect of over 45% in size
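Cells were plated at 1500 per well in phenol red-free DMEM with 5% equine and 5% calf serum. Tebufenozide (100 nM final) and compounds were added, then ATPlite reagent, and luminescence was read.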
LMNA splice mod = qHTS Assay for Modulators of Lamin A Splicing | Potency, µM (titrated, usually from 46.1 µM), hits mostly inhibitors | hit rate 0.01% among 200,000 | AID 1487, 2009 | HeLa LMNA splicing GFP/RFP minigene ratio, 48 h; active = well fitted inhibition curve with a large enough effect in the signal ratio, with a control signal flat, not every such curve was filed as active; inconclusive = small, poorly fitted or top-dose-only effect, or effect the other way, or a change in a side signal; the % refers to the signal ratio
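Read-out is the ratio of GFP to DsRed2 object intensity, acquired by 488 nm laser-scanning cytometry on HeLa lamin A-EGFP minigene reporter cells. Compound incubation 48 hrs at 37 °C in Opti-MEM with 2% FBS; DMSO 0.5% final.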
KDM4E inh = qHTS Assay for Inhibitors of Human Jumonji Domain Containing 2E (JMJD2E); Lysine-specific demethylase 4E (Homo sapiens), B2RXH2; JMJD2E catalytic domain, FDH-coupled NADH fluorescence (FDH is formaldehyde dehydrogenase); Potency, µM (highest dose often 57.1 µM), most hits filed as inhibitors; hit rate 1.6% among 230,000; AID 2147, 2009; note: nearly all actives have a fitted effect of over 50% in size
Target sequence (B2RXH2 1-337 limits assumed): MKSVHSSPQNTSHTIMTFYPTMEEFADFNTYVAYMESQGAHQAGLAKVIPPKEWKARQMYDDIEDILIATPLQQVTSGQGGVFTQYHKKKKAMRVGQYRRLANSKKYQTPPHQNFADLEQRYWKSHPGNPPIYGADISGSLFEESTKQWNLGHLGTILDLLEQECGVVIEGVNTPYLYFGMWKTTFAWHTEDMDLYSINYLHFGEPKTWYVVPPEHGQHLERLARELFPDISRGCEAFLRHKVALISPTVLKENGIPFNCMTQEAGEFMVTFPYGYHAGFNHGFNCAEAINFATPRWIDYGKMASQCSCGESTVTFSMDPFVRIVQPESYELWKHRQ
Hits are given with their value; [ ] = remark or other dose. Sampled rows, rich in hits. Any-hit rate of the full collection: about 9.2%. Unless noted, calls come from the whole dose curve; as a rule, active = well fitted inhibition curve with a large enough effect (not every such curve was filed as active); inconclusive = small, poorly fitted or top-dose-only effect, or another doubt; inactive = no such curve, though single readings can be large or run the other way.

How did O=C(Cn1ncc(Cl)c(Cl)c1=O)N1CCc2ccccc21 do in these assays?
ALDH1A1 block: 10µM; HTT aggregate: inconclusive; HTT ATP protect: inactive; KDM4E inh: inactive

What do the screens show for `O=C1COc2ccc(-c3csc(NCC4CCCO4)n3)cc2N1` (stereo unspecified)?
ALDH1A1 block: inactive; HTT aggregate: inactive; HPGD inh: inactive; HTT ATP protect: inactive; LMNA splice mod: inactive; KDM4E inh: inactive

What do the screens show for `CCOc1cc2c3c(c1)C(C)CC(C)(C)N3C(=O)C2=O` (stereo unspecified)?
ALDH1A1 block: 0.4µM; HTT aggregate: inactive; HPGD inh: inactive; HTT ATP protect: inactive; LMNA splice mod: inactive; KDM4E inh: inactive

How did COc1cccc(/C=N/NC(=O)Cn2ccnc2C)c1 do in these assays?
ALDH1A1 block: inactive; HTT aggregate: inactive; HPGD inh: inactive; HTT ATP protect: inactive[10 µM]; LMNA splice mod: inactive; KDM4E inh: inactive

What do the screens show for `CC(C)c1onc(C(=O)Nc2cccc(O)c2)c1[N+](=O)[O-]`?
ALDH1A1 block: inactive; HTT aggregate: inactive; HTT ATP protect: inactive; KDM4E inh: inactive

What do the screens show for `O=C(O)c1ccc(/C=C/c2ccc3cccc(O)c3n2)cc1`?
ALDH1A1 block: inactive; HTT aggregate: inactive; HTT ATP protect: inconclusive; KDM4E inh: 8.9µM

How did Cc1cccc(Nc2n[nH]c(=S)s2)c1C do in these assays?
ALDH1A1 block: 3.55µM; HTT aggregate: inactive; HPGD inh: 10µM; HTT ATP protect: inactive; LMNA splice mod: inactive; KDM4E inh: 12.6µM

Results for NC(=S)NNC(=S)Nc1ccccc1 ?
ALDH1A1 block: 22µM; LMNA splice mod: inconclusive; KDM4E inh: inactive

Results for Cc1onc(-c2ccc(Br)cc2)c1C(=O)Nc1ccc(Br)cc1F ?
LMNA splice mod: inactive

Results for CCN(CC)C(=O)c1ccc2c(c1)nnn2C ?
ALDH1A1 block: inactive; HTT aggregate: inactive; HPGD inh: 16µM; LMNA splice mod: inactive; KDM4E inh: inactive

What do the screens show for `COc1c(O)cccc1O`?
ALDH1A1 block: inactive; HPGD inh: inactive; HTT ATP protect: inactive; KDM4E inh: inactive

How did CC(=C\C(=O)O)/C(=C/c1ccco1)C(=O)O do in these assays?
HTT aggregate: inactive[9.22 µM]; HTT ATP protect: inactive[10 µM]; KDM4E inh: inconclusive

What do the screens show for `COc1ccccc1NC(=S)NNC(=O)c1cc(C)nn1C`?
ALDH1A1 block: inactive; HTT aggregate: inactive; HPGD inh: inactive; HTT ATP protect: inactive; LMNA splice mod: inactive; KDM4E inh: inactive

How did Cc1ccc(S(=O)(=O)N2CCN(C(=O)/C=C/c3ccco3)CC2)cc1 do in these assays?
ALDH1A1 block: 22µM; HTT aggregate: inactive; HPGD inh: inactive; HTT ATP protect: inactive[10 µM]; LMNA splice mod: inactive; KDM4E inh: inactive

How did CS(=O)(=O)N1CCN(c2ccccc2NC(=O)c2cccs2)CC1 do in these assays?
ALDH1A1 block: 10µM; HTT aggregate: inactive; HPGD inh: inactive; HTT ATP protect: inactive[0.074 µM]; LMNA splice mod: inactive; KDM4E inh: inactive

What do the screens show for `COC(=O)[C@@]1(Cc2ccc(OC)cc2)[C@@H]2[C@@H](CC(=O)[C@H]2CC(=O)C(=O)N2CCCC2)CN1C(=O)c1ccccc1`?
ALDH1A1 block: inactive; HPGD inh: inactive; HTT ATP protect: inactive; KDM4E inh: inactive

How did CSC1=N/C(=C\c2cccc(Cl)c2)C(=O)N1N(C)C do in these assays?
ALDH1A1 block: inactive; HTT aggregate: inactive[9.22 µM]; HTT ATP protect: inactive[10 µM]; KDM4E inh: inactive

Results for O=C(NCC(c1cccnc1)N1CCc2ccccc2C1)c1ccc(F)c(F)c1 (stereo unspecified) ?
LMNA splice mod: inactive

Results for CCOc1ccc(C(=S)N2CCCC2)cc1OC ?
ALDH1A1 block: inactive; HTT aggregate: inactive; HPGD inh: inactive; HTT ATP protect: inactive[10 µM]; LMNA splice mod: inactive; KDM4E inh: inactive

Results for Cc1c(C(=O)NCCN(C)C)oc2c1-c1nn(Cc3ccccc3Cl)cc1CC2 ?
LMNA splice mod: inactive

Results for O=C(NCc1n[nH]c(=S)n1-c1ccc(Br)cc1)c1ccc(S(=O)(=O)N2CCCC2)cc1 ?
ALDH1A1 block: inconclusive; HTT aggregate: inconclusive; KDM4E inh: inactive

Results for CCC(CO)NC(=O)c1ccc(-c2nn(C)c(=O)c3ccccc23)cc1 (stereo unspecified) ?
ALDH1A1 block: inactive; HTT aggregate: inactive[9.22 µM]; HPGD inh: 31.6µM; HTT ATP protect: inactive; LMNA splice mod: inactive; KDM4E inh: inactive

How did CCn1c(=O)c([N+](=O)[O-])c(NCCN(C)C)c2ccccc21 do in these assays?
ALDH1A1 block: 11µM; HTT aggregate: inactive[9.22 µM]; HTT ATP protect: inactive[10 µM]; KDM4E inh: inactive

What do the screens show for `COc1ccc(CCNC(=O)CC2SC(=NCCc3ccccc3)NC2=O)cc1` (stereo unspecified)?
ALDH1A1 block: 28µM; HTT aggregate: inactive; HPGD inh: inactive; HTT ATP protect: inactive[10 µM]; LMNA splice mod: inactive; KDM4E inh: inactive

What do the screens show for `CS(=O)(=O)N1CC(C(=O)NC2CCCC2)Oc2ccc(Cl)cc21` (stereo unspecified)?
ALDH1A1 block: 10µM; HTT aggregate: inactive; HPGD inh: inactive; HTT ATP protect: inactive; LMNA splice mod: inactive; KDM4E inh: inactive

How did CCN(CC)C(=O)COc1ccc(-c2nnc(Nc3ccc(OC)c(C(=O)NC)c3)c3ccccc23)cc1 do in these assays?
ALDH1A1 block: 25µM; HTT aggregate: inactive[9.22 µM]; HTT ATP protect: inactive[10 µM]; KDM4E inh: inactive

Results for COc1cc2c(cc1/C=C1/NC(=O)N(CC(=O)Nc3ccccc3)C1=O)OCO2 ?
ALDH1A1 block: inactive; HTT aggregate: inactive[9.22 µM]; HTT ATP protect: inactive[10 µM]; LMNA splice mod: inactive; KDM4E inh: inactive

How did CCN1/C(=C/c2ccc3cccc(C)c3[n+]2CC)Sc2ccccc21 do in these assays?
ALDH1A1 block: inconclusive; HTT aggregate: 1.12µM; HPGD inh: inactive; HTT ATP protect: inactive; LMNA splice mod: inconclusive; KDM4E inh: inactive

Results for O=C(COC(=O)c1cccc([N+](=O)[O-])c1)c1ccc(OCc2ccccc2)cc1 ?
ALDH1A1 block: 14.1µM; HTT aggregate: inactive; HPGD inh: inactive; HTT ATP protect: inactive[10 µM]; LMNA splice mod: inactive; KDM4E inh: inactive

Results for CCc1ccc(NS(=O)(=O)c2ccc3[nH]cc(C(=O)N(C)Cc4ccco4)c(=O)c3c2)cc1 ?
ALDH1A1 block: inactive; HTT aggregate: 0.1µM; HPGD inh: inactive; HTT ATP protect: inactive; LMNA splice mod: inactive; KDM4E inh: inactive

Bioassay records: PubChem BioAssay, National Center for Advancing Translational Sciences (NCATS)
